From PubChem BioAssay
Calls of active or inactive are those of the source.

Assays:
[1] = compounds binding Alexa647 anti-His antibody – biochemical, small-molecule microarray, 635 nm fluorescence, artefact control for SMM control protein annotation, primary screen (AID 1128); details: higher = more signal;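 further: score merges feature fluorescence with signal-to-noise for each printed compound spot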
[2] = tested on: Human papillomavirus type 1a E7 protein (residues 1-88); assay: HPV1a E7 small-molecule binders, primary screen, biochemical, small-molecule microarray, residues 1-88, 635 nm (AID 1129); details: small-molecule microarray binding, fluorescence 635 nm; higher = more signal
[3] = molecular target: Focal adhesion kinase 1 (Homo sapiens) (UniProt Q05397); assay: PTK2 protein binding on printed compound slides – biochemical, small-molecule microarray, 635/667 nm fluorescence, BSA, DTT, primary screen (AID 1130); details: 635 nm fluorescence, higher = more signal;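 further: composite of spot emission at 667 nm and signal to noise over triplicate slides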
[4] = tested on: Fibrinogen (Alexa647-labelled); assay: Alexa647-fibrinogen binding to printed small molecules – biochemical, small-molecule microarray, 635/667 nm fluorescence, artefact control for SMM control-protein annotation, profiling panel (AID 1131); details: fibrinogen-A647 binding fluorescence, higher = more signal;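 further: z-score merges 667 nm fluorescence with per-spot signal-to-noise over triplicate slides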
[5] = molecular target: Follistatin (Homo sapiens) (UniProt P19883); assay: FST protein binding to printed compounds – biochemical, small-molecule microarray, 635/667 nm fluorescence, primary screen (AID 1132); details: 635 nm fluorescence, higher = more signal
[6] = molecular target: Fibroblast growth factor 2 (Homo sapiens) (UniProt P09038); assay: basic fibroblast growth factor binding to printed compounds – biochemical, small-molecule microarray, 635/667 nm fluorescence, primary screen (AID 1133); details: FGF2, fluorescence 635/667, higher = more signal
[7] = JC-1 mitochondrial potential readout, lung cancer cells – cell-based, A549, JC-1 fluorescence, basal, 24 h, 100 nL, profiling panel (AID 1138); details: higher = more signal;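 further: A549 lung adenocarcinoma cells under basal conditions with no added stimulus; test concentration not given here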
[8] = tested on: Lefty1; assay: Lefty1 protein binding to printed compounds – biochemical, small-molecule microarray, 635/667 nm fluorescence, primary screen (AID 1139); details: fluorescence 635/667, higher = more signal
[9] = tested on: wheat germ agglutinin (Triticum aestivum), Alexa647-labelled; assay: Alexa647-WGA lectin binding to printed small molecules – biochemical, small-molecule microarray, 635/667 nm fluorescence, artefact control for SMM control-protein annotation, profiling panel (AID 1140); details: WGA-A647 binding, 635 nm fluorescence, higher = more signal;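 further: score merges 667 nm feature emission with signal to noise over triplicate slides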
[10] = molecular target: Luciferin 4-monooxygenase (Photinus pyralis) (UniProt P08659); assay: inhibition of purified Photinus pyralis luciferase – biochemical, luminescence, purified enzyme, 2006 set, primary screen (AID 1141); details: purified firefly luciferase, SteadyGlo luminescence, 30 min; higher = more signal, called active from +8 up or from −8 down;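 further: cell-free assay with purified firefly luciferase at 100 ng per well in PBS; test concentration not given here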
Sequence of Luciferin 4-monooxygenase (Photinus pyralis) (P08659 whole entry, looked up): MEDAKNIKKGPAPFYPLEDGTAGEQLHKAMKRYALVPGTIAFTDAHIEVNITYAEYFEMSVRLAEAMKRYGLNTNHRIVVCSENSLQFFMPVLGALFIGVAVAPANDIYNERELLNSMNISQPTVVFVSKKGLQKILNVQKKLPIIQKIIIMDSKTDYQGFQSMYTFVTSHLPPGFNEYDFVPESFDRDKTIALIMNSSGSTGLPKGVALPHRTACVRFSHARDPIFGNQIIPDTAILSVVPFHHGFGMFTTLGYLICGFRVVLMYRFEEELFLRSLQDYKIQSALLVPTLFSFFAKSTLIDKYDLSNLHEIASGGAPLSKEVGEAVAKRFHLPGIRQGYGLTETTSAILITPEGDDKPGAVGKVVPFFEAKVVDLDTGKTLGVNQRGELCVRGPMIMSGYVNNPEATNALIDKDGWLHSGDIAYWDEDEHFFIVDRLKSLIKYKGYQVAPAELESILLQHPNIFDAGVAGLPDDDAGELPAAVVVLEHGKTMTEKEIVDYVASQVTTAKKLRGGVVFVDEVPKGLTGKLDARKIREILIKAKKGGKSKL

Sequence of Focal adhesion kinase 1 (Homo sapiens) (Q05397 whole entry, looked up): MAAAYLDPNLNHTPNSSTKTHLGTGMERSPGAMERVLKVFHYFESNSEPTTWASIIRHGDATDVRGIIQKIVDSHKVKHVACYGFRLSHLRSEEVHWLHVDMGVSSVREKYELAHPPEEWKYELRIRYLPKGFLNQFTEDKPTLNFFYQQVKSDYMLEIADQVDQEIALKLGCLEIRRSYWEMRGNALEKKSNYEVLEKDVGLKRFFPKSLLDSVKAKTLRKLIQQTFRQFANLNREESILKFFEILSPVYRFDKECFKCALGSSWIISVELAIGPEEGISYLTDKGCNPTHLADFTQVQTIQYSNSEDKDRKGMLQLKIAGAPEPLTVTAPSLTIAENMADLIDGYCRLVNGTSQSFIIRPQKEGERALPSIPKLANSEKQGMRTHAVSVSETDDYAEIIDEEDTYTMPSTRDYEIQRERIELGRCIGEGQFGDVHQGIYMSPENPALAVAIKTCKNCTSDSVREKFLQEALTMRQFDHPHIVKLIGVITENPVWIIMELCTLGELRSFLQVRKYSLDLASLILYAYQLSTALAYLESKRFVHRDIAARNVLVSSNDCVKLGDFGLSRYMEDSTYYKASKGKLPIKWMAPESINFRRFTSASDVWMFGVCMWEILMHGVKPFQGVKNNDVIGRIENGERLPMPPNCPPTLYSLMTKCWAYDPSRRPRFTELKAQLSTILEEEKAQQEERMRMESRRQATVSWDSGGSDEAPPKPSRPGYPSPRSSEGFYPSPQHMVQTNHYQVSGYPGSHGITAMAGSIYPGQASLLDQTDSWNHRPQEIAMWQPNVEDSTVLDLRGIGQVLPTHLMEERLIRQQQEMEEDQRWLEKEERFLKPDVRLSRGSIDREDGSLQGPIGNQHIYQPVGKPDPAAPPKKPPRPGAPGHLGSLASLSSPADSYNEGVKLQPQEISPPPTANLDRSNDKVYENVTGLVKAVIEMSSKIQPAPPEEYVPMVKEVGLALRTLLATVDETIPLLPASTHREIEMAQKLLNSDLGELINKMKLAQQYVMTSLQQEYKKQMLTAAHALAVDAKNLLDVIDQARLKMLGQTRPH
Sequence of Follistatin (Homo sapiens) (P19883 whole entry, looked up): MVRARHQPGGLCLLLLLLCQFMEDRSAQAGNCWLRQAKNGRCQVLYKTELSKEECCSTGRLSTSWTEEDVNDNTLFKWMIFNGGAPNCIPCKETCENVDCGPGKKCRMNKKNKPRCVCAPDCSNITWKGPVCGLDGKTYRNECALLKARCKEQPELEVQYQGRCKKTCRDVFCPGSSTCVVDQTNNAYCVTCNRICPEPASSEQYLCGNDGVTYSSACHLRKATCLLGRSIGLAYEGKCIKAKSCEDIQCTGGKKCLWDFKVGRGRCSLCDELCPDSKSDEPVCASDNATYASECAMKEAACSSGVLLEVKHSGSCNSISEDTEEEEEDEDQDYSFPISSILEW
Sequence of Fibroblast growth factor 2 (Homo sapiens) (P09038 whole entry, looked up): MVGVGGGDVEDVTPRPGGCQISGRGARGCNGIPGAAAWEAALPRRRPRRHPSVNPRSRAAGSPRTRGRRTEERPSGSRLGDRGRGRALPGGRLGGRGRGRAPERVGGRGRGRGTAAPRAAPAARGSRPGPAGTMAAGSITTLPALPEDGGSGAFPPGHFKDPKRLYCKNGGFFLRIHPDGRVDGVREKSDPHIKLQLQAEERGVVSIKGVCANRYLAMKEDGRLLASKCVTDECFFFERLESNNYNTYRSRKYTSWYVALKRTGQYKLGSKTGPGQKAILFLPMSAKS

| SMILES | composite z-score [1] | composite z-score [2] | composite z-score [3] | composite z-score [4] | composite z-score [5] | composite z-score [6] | z-score [7] | composite z-score [8] | composite z-score [9] | z-score [10] |
| --- | --- | --- | --- | --- | --- | --- | --- | --- | --- | --- |
| COCCCNC(=O)[C@@]1(c2ccc([N+](=O)[O-])cc2)CC(=O)N(C(C)C)[C@@H]1c1ccc(CO)cc1 | -0.92 | -0.085 | 0.756 | -0.779 | 0.559 | 0.352 | 0.296 | -0.0938 | 0.174 | -0.985 (inactive) |
| COC(=O)[C@@]1(Cc2ccccc2)[C@H]2c3cc(C(=O)N4CCCC4)n(CCSCCO)c3C[C@H]2CN1C(=O)c1ccccc1 | 2.38 | 1.21 | 0.776 | 0.975 | 0.337 | 0.101 | 0.451 | 0.0341 | 0.844 | 0.103 (inactive) |
| C=CCC(OC(C)=O)[C@@H]1[C@@H](N(Cc2cccc3ccccc23)C(=O)c2ccc(-c3ccccc3)cc2)c2cc(OCCCO)ccc2N1C(=O)c1ccc(-c2ccccc2)cc1 (stereo not given in full) | -0.811 | 0.488 | -0.132 | -0.123 | 0.353 | -0.0952 | 0.758 | 0.0683 | 0.204 | -0.0873 (inactive) |
| C=CCNC(=O)[C@H]1[C@@H]2C(=O)O[C@@H](c3ccccc3)[C@@H](c3ccccc3)N2[C@@H](c2ccc(OCCO)cc2)[C@]12C(=O)N(C(=O)OCCOC)c1ccc(C#Cc3ccc(OC)cc3)cc12 | 1.25 | 1.15 | 0.0069 | 0.904 | 1.22 | 0.714 | -1.59 | 0.544 | 0.719 | -1.51 (inactive) |
| COc1cc2c(cc1OC)CN(C(=O)[C@@H]1[C@H]3C(=O)O[C@H](c4ccccc4)[C@H](c4ccccc4)N3[C@H](c3ccc(O)cc3)[C@@]13C(=O)Nc1ccc(C#CCCO)cc13)CC2 | 0.388 | 0.989 | 0.584 | 0.876 | 1.11 | 1.24 | -1.2 | 0.945 | 0.7 | 0.372 (inactive) |
| CN1C(=O)C2C(C1=O)C1C=C(CCCO)C2C(C2CC2)N1Cc1cc2c(cc1Br)OCO2 (stereo not given) | 2.92 | 0.788 | 0.481 | 0.919 | 0.4 | 0.0867 | -0.401 | 0.317 | 0.555 | -0.0255 (inactive) |
| C=C[C@@H](C)[C@@H](OC(=O)Nc1ccc(SC)cc1)c1ccc(OCCO)cc1 | 1.51 | 1.21 | 0.462 | 0.719 | 0.0078 | 0.0877 | -1.64 | 0.191 | 1.04 | -4.2 (inactive) |
| CC(C)C(=C=CC[C@H](O)c1cccc(OCCO)c1)CCO | -0.0157 | -0.374 | 0.107 | -1 | 0.277 | 0.138 | 0.346 | 0.67 | 0.108 | 0.371 (inactive) |
| COCCOC(=O)N1C(=O)[C@@]2(c3cc(C#CC4(O)CCCCCC4)ccc31)[C@H](c1ccc(OCCO)cc1)N1[C@H](c3ccccc3)[C@H](c3ccccc3)OC(=O)[C@H]1[C@@H]2C(=O)Nc1nc2ccccc2s1 | 1.08 | 1.13 | 0.2 | 0.688 | 1.27 | 1.65 | -2.33 | 1.38 | 0.708 | -2.55 (inactive) |
| COCC1C2CC[C@H]3C(OCc4ccc(OC)cc4)OC[C@]4(C)[C@H]3C2=C(CN4C(=O)OC(C)(C)C)[C@H](C)C1COC (stereo not given in full) | 0.565 | 1.2 | 2.09 | 1.02 | 0.916 | 0.0753 | 2.48 | 0.757 | 0.819 | -0.503 (inactive) |
| COc1cc(NN2C(C(O)c3ccc(I)cc3)C=CC3C(=O)N(c4ccccc4)C(=O)C32)cc(OC)c1OC (stereo not given) | 2.4 | 1.24 | 0.522 | 0.993 | 1.2 | 0.562 | 0.235 | 0.52 | 1.39 | -0.285 (inactive) |
| CCOC(=O)C=Cc1cc(F)ccc1O | 0.354 | -0.166 | 0.727 | -0.333 | 0.0875 | 0.0013 | -1.8 | -0.471 | 0.0203 | 0.701 (inactive) |
| CCOC(=O)C1=C[C@@H](c2ccccc2)N(S(=O)(=O)c2ccc(C)cc2)[C@H]1c1ccccc1 | 0.421 | 0.574 | 0.681 | -0.276 | 0.379 | 0.466 | 1.47 | 0.543 | 0.197 | 1.94 (inactive) |
| O=C1C2C=CC(C(O)c3ccco3)N(Nc3ccccc3)C2C(=O)N1c1ccccc1 (stereo not given) | -0.317 | 0.556 | -0.0201 | -1.58 | -0.118 | -1.21 | 1.9 | -0.907 | 0.46 | 1.06 (inactive) |
| CCOC(=O)C1=CC[C@@H](c2ccccc2)N(S(=O)(=O)c2ccc(C)cc2)[C@H]1c1cccc(OC)c1 | 0.741 | 1.15 | -0.0106 | 0.669 | 0.76 | 0.356 | 1.96 | -0.245 | 0.773 | 1.56 (inactive) |
| COCCOC(=O)N1C(=O)[C@@]2(c3cc(C#CCC(C(=O)OC)C(=O)OC)ccc31)[C@H](C(=O)NC[C@H](O)c1ccccc1)[C@H]1C(=O)O[C@H](c3ccccc3)[C@H](c3ccccc3)N1[C@@H]2c1ccc(OCCO)cc1 | 1.02 | 1.19 | 0.427 | 0.891 | 1.4 | 1.58 | -1.58 | 1.32 | 0.309 | -0.997 (inactive) |

| SMILES | composite z-score [1] | composite z-score [2] | composite z-score [3] | composite z-score [4] | composite z-score [5] | composite z-score [6] | z-score [7] | composite z-score [8] | composite z-score [9] | z-score [10] |
| --- | --- | --- | --- | --- | --- | --- | --- | --- | --- | --- |
| C=C[C@@H](OC)[C@H](OC(=O)Nc1ccc(OC)cc1)c1ccc(OC)c(O)c1 | 0.122 | -1.06 | -0.384 | -1.1 | 0.0112 | -0.685 | 0.232 | -0.396 | -0.0358 | -0.737 (inactive) |
| C=C/C=C/[C@@H]1C(=C)CN([C@@H](Cc2ccccc2)C(=O)OC)[C@H]1[C@@H](O)Cc1ccccc1 | 0.507 | 1.07 | 0.507 | 0.807 | 0.818 | 0.227 | 0.718 | 0.446 | 0.635 | -0.053 (inactive) |
| CN1C(=O)C2C(C1=O)C1C=C(CCCO)C2C(c2cccs2)N1Cc1cc2c(cc1Br)OCO2 (stereo not given) | 1.12 | 1.22 | 1.07 | 1.04 | 1.35 | 0.502 | 0.903 | 0.265 | 1.17 | -1.48 (inactive) |
| CCCNC(=O)[C@@]1(Sc2ccc(C)cc2)CC(=O)N(C(C)C)[C@@H]1c1ccc(CO)cc1I | -0.139 | -0.435 | -0.288 | -0.678 | -1.21 | -1.5 | 0.794 | -1.96 | -0.831 | -0.121 (inactive) |
| CC(C)=CCCC(C)=CC(O)C1C=CC2C(=O)N(c3ccccc3)C(=O)C2N1Nc1ccccc1F (stereo not given) | 1.55 | 1.03 | 0.789 | 0.988 | 0.462 | -0.617 | -0.4 | 0.278 | 0.327 | 2 (inactive) |
| O=C1N(CCS(=O)(=O)c2ccccc2)Cc2ccccc2[C@@H]2OC(c3ccc(OCCCO)cc3)=N[C@]12CCS(=O)(=O)c1ccccc1 | 0.519 | 1.27 | 1.2 | 0.645 | 1.41 | 1.7 | -1.19 | 0.783 | 0.817 | -2.08 (inactive) |
| COc1cc(NN2C(C(O)c3cc(OC)c(OC)c(OC)c3)C=CC3C(=O)N(c4ccccc4)C(=O)C32)cc(OC)c1OC (stereo not given) | 1.41 | 1.27 | 0.6 | 1.04 | 1.28 | 1.56 | -0.609 | 0.133 | 0.848 | -0.771 (inactive) |
| C=CCNC(=O)[C@@H]1[C@H]2C(=O)O[C@H](c3ccccc3)[C@H](c3ccccc3)N2[C@H](c2ccc(OCCO)cc2)[C@@]12C(=O)N(C(=O)OCCOC)c1ccc(C#CCCO)cc12 | 0.32 | 1.17 | 1.12 | 0.736 | 1.33 | 0.482 | -0.295 | 1.1 | 0.719 | -11.1 (active) |
| [N-]=[N+]=NCc1ccccc1C[C@]1(C(=O)N2CCOCC2)COC(c2ccc(OCCCO)cc2)=N1 | 2.22 | 1.19 | 0.168 | 0.695 | 0.234 | -0.309 | 2.41 | -0.346 | 1.01 | -1.21 (inactive) |
| CCCC=C(CCC)[C@@H](NS(=O)(=O)c1cccc2cccnc12)c1ccc(-c2ccccc2)cc1 | 0.187 | 1.19 | 0.638 | 0.98 | 0.964 | 0.512 | 1.03 | 1.11 | 0.745 | 2.06 (inactive) |
| C=C(COC)C(=O)CC[C@H](OC(C)=O)c1ccc(OCCO)cc1 | 0.943 | 0.0389 | -0.267 | -0.0148 | 1.51 | 1.43 | -0.686 | 1.46 | 0.777 | -0.574 (inactive) |
| CN(C)CCCNC(=O)[C@@H]1c2ccccc2C(=O)N(C2CCCCC2)[C@H]1c1ccc(CO)cc1 | 2.58 | 1.24 | -0.0457 | 0.508 | 1.35 | 1.3 | 0.494 | 1.04 | 0.277 | 0.876 (inactive) |
| COCCCNC(=O)[C@@]1(Sc2ccc(C)cc2)CC(=O)N(C(C)C)[C@@H]1c1ccc(CO)cc1I | -0.578 | 0.569 | -0.0285 | -0.491 | -0.035 | -0.335 | -0.0858 | -0.21 | 0.271 | 0.805 (inactive) |
| CS(=O)(=O)CCOC(=O)C1=CC(CCCO)=CC(C2CC2)N(Cc2cccc(OC(F)(F)F)c2)C=C1C(=O)OCCS(C)(=O)=O (stereo not given) | 1.96 | 0.852 | 0.386 | 0.701 | -0.0478 | -0.256 | 1.62 | 0.126 | 0.927 | -1.6 (inactive) |
| COC(=O)C(CC#Cc1ccc2c(c1)[C@]1(C(=O)N2)[C@H](c2ccc(O)cc2)N2[C@H](c3ccccc3)[C@H](c3ccccc3)OC(=O)[C@H]2[C@@H]1C(=O)N1CCCCCCC1)C(=O)OC | 0.792 | 1.23 | 1.47 | 0.945 | 1.43 | 1.4 | 1.21 | 0.966 | 1.35 | -1.99 (inactive) |
